Bioassay records from PubChem.
Pf apPOL block: Pf-apPOL DNA polymerase inhibition; actives 0.25% (n = 210,000); AID 1794808; inhibition, % at 10 µM; Recombinant Pf-apPOL, molecular beacon fluorescence, 1.5 h
mHTT-CaM PPI inh: inhibitors of human mutant huntingtin-calmodulin interaction; P42858; AID 1671202; actives 3.6% (n = 190,000); inhibition, % at 15 µM; AlphaScreen His-mHTT/GST-CaM binding, luminescence;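 note: 0% = both proteins with DMSO and 100% = one protein alone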
* = called active by the depositor; i = inactive; . = no result shown; ! = not active in a repeat. Only a selection was taken, and hits are over-represented in it overall. Cut-off read from the data, not from the text of the source: active = inhibition above about 50%; inactive = the rest.

SMILES	Pf apPOL block	mHTT-CaM PPI inh
O=C(Nc1c(F)c(F)c(F)c(F)c1F)c1ccccc1	-9	-10
O=C1NC(=O)N(c2ccccc2F)C(=O)/C1=C/c1cn(CC(=O)N2CCCCC2)c2ccccc12	-2	59*
Cc1cc(C(=O)Nc2cccc(OC(C)C)c2)c(C)o1	-5	51*
COc1ccc(OC)c(C2CC(c3ccc(C)cc3)Nc3nnnn32)c1 (centres undefined)	0	6
O=C(CN1CC(c2nc(C3CC3)no2)C1)Nc1ccc(OC(F)(F)F)cc1	-13	-10
Cc1nc(C)c(Cc2ccc(Cl)cc2)c(N2CCN(S(C)(=O)=O)CC2)n1	-3	22
COc1ccccc1C1=NN(C(=O)CN2CCOCC2)C(c2ccccc2Cl)C1 (centres undefined)	-4	38
Cc1c(C(=O)N2CCC3(CC2)OCCO3)sc2ncn(Cc3ccccc3Cl)c(=O)c12	3	9
COc1ccc(OC)c(NC(=O)c2cc(C)n(CCN(C)C)c2C)c1	-1	23
COc1ccc(Br)c(C(=O)Nc2cc3cccc([N+](=O)[O-])c3oc2=O)c1	4	3
CCC(C)NC(=O)c1c[nH]n2c(=O)c(Cc3ccccc3Cl)c(C)nc12 (centres undefined)	-4	59*
CC(=O)Nc1nc2cc3sc(NC(C)=O)nc3cc2s1	53*!	-6
Fc1ccc(C2Nc3ccc(OC(F)(F)F)cc3C3C=CCC32)cc1 (centres undefined)	.	37
CC(=O)Nc1ccc(OCc2cn(CC(=O)c3ccc(O)cc3)nn2)cc1	34	52*
O=S(=O)(NCc1cccnc1)c1ccc2[nH]c3c(c2c1)CCCC3	-3	22
O=C1CCN(CCc2ccccc2)CCN1CCSc1ccc(Br)cc1	-9	53*
CCCC(=O)NC(c1ccc(Cl)cc1Cl)c1cc([N+](=O)[O-])c2cccnc2c1O (centres undefined)	-3	99*
COc1ccc(Cl)cc1NC(=O)c1c(NCc2cccnc2)sc2c1CCCC2	-18	79*
NC(=O)CN1CCN(c2ccc(F)cc2)CC1	3	1
CN(C)c1ccc(C2C3=C(CCCC3=O)Nc3nc(SCc4ccccc4F)[nH]c(=O)c32)cc1 (centres undefined)	-5	52*
O=C1/C(=C/c2ccc([N+](=O)[O-])cc2)C=C(c2ccccc2)N1c1ccccc1O	8	24
Cc1cc(=O)[nH]c(-c2cnccn2)n1	-17	94*
CCOCc1ccc(O)c2ncccc12	-4	100*
O=C(NC(Nc1cccc(Cl)c1)C(=O)c1ccccc1)c1cccs1 (centres undefined)	27	67*
CCN(CC)CCNC(=O)CN1C(=O)/C(=C/c2cccc(Cl)c2)Sc2ccccc21	0	11
SMILES	Pf apPOL block	mHTT-CaM PPI inh
Cc1ccccc1Cn1c(CN2CCC(C(=O)NCc3ccco3)CC2)cc2ccccc21	2	86*
Cc1cc(C)n2c(nc3ccccc32)c1C(=O)O	7	0
Cc1ccc(N=Cc2cc(C)c(C)cc2O)c(O)c1	8	53*
Cn1c(Cl)cnc1C1CC(=O)c2cc(Cl)ccc2O1 (centres undefined)	0	16
CCN(Cc1ccccc1)S(=O)(=O)c1cc(C(=O)Nc2ccc(F)c(F)c2)ccc1F	53*	-26
O=C(NCC(c1cccs1)S(=O)(=O)c1ccccc1)Oc1ccccc1 (centres undefined)	2	2
COc1ccccc1C(=O)N1CCN(Cc2ccncc2)CC1	2	-2
CCOc1ccccc1CN1CCc2nc(Nc3cc(OC)ccc3OC)ncc2C1	-4	63*
O=C(Cc1nc(-c2cnccn2)n[nH]1)NCc1ccccc1	4	24
C=C(C)CSC1=C(C#N)C(c2ccc(Cl)cc2Cl)CC(=O)N1 (centres undefined)	-1	-4
COc1ccc(O)c(C(=O)C=Cc2ccc3c(c2)OCCCO3)c1	1	80*
Cc1ccc(-c2nc(C(=O)N(C)C)cs2)n1C	0	13
CC1=N/C(=C\c2ccc([N+](=O)[O-])cc2)C(=O)N1c1ccc(Cl)cc1C	-3	15
O=C(/C=C/c1ccccc1)Nc1c2c(nn1-c1ccc(Cl)cc1)CS(=O)(=O)C2	-5	3
CCOc1ccc(C2C=C(c3ccc(Cl)cc3)Nc3nnnn32)cc1OC (centres undefined)	-6	-1
CC1=NN(C(=O)COc2ccc(Cl)c(C)c2)C(O)(C(F)(F)F)C1 (centres undefined)	-9	20
COc1ccccc1C(=O)N1CCC(c2ccn3ncc(C(=O)N4CCOCC4)c3c2)CC1	-1	2
Cn1cc2c3c(cccc31)CN(C(=O)c1ccccc1F)CC2	-2	30
Cc1ccc(S(=O)(=O)Nc2cc(S(=O)(=O)O)c(N)c3c2C(=O)c2ccccc2C3=O)cc1	3	79*
Cc1ccc(C2=NN(C(=O)CN3CCOCC3)C(c3ccccc3C)C2)c(C)c1 (centres undefined)	-2	86*
COc1ccc(C)cc1-n1cnc2cc(C(=O)NCC(OC)OC)ccc21	-2	5
COc1ccc(C2CC(=O)Nc3n[nH]c(-c4ccccc4)c32)cc1OC (centres undefined)	-5	9
O=C(Nc1ccc(C(=O)O)cc1)/C(=C/c1ccc2c(c1)OCO2)NC(=O)c1ccco1	38	4
COc1ccccc1NC1CC(=O)N(c2ccccc2OC)C1=O (centres undefined)	9	-7
Cc1cc(NC(=O)c2noc3c2CCCCC3)nn1Cc1ccc(Cl)cc1	-4	-8
SMILES	Pf apPOL block	mHTT-CaM PPI inh
Cc1ccc(-n2ncc3c(=O)[nH]c(SCC(=O)Nc4cc(C)ccc4C)nc32)cc1	-9	1
O=S(=O)(c1ccc(Cl)cc1)N1CCC(CN2CCCCC2)CC1	2	-5
O=C(NCc1ccccc1Cl)c1cc2n(n1)CCCN(Cc1ccc(Cl)cc1)C2=O	11	-3
CC(C)N1C(=O)/C(=C\c2nc3ccccc3c(=O)n2-c2ccc([N+](=O)[O-])cc2)c2ccccc21	-6	61*
CCCc1cc(C2CCCN2C(=O)c2cc(C)no2)no1 (centres undefined)	1	-4
C=CS(=O)(=O)c1sc(Cl)c(N2CCOCC2)c1[N+](=O)[O-]	-3	60*
CCC(=O)N(C)CC(=O)N1N=C(c2ccc(F)cc2)CC1c1ccc(F)cc1 (centres undefined)	0	66*
COc1ccc(Cl)cc1NC(=O)N1CCN(CCc2ccccc2)CC1	-3	.
COc1ccc(CN(CCC(c2ccccc2OC)C2CCOC(C)(C)C2)C(C)=O)cc1 (centres undefined)	-3	22
CC(C)(C)c1ccc(C(=O)N2CCC(=O)N([C@H](COCc3ccccc3)Cc3ccccc3)CC2)cc1	-6	7
COCCCNC(=S)NN=Cc1ccc[nH]1	-4	.
